Experimental data published in PubChem BioAssay (EPA / NIEHS).
Records with an inconclusive call do not appear. Activity calls are given as the source filed them. The calls were made as follows, unless noted: active = hit-call score of the fitted dose curve at least 0.9, where 1 is the maximum; inactive = score below 0.9.

Legend:
[1] = read-out: Intercellular Adhesion Molecule 1 (ICAM1), ICAM1 (gene 3383); experiment: BSK_3C_ICAM1: BioMAP Diversity Plus: 3C Assay for Intercellular Adhesion Molecule 1 (ICAM1) Biomarker Activity (AID 2283003); settings: primary human endothelial cells (HUVEC); actives raise or lower the signal
Summary of the method: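 HUVEC primary cells stimulated under 3C conditions; ICAM1 measured by ELISA 24 h after compound dosing. Curves fitted bidirectionally against the DMSO baseline. Overt cytotoxicity checked by SRB staining of parallel cultures.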

[2] = BSK_3C_Proliferation: Cell Proliferation Assessment in the BioMAP Diversity Plus: 3C Assay (AID 2283006); settings: primary human endothelial cells (HUVEC);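 as to AC50: potency may reflect either rise or fall in cell number versus DMSO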
Summary of the method: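 Subconfluent HUVEC (3C system) cultured with chemical; relative cell number read at 48 h by sulforhodamine B total-protein staining (0.1% SRB after 10% TCA fixation, 560 nm). Bidirectional fit relative to DMSO.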

[3] = target: Peroxisome proliferator-activated receptor gamma (Homo sapiens) (UniProt P37231); experiment: ATG_PPARg_TRANS: Attagene TRANS-FACTORIAL HepG2 Assay for human Peroxisome Proliferator-activated Receptor-gamma (PPARg) (AID 2283007; active = hit-call score of the fitted dose curve at least 0.9, where 1 is the maximum)
Peroxisome proliferator-activated receptor gamma (Homo sapiens), sequence (P37231 whole entry, looked up, the tested form may be a part): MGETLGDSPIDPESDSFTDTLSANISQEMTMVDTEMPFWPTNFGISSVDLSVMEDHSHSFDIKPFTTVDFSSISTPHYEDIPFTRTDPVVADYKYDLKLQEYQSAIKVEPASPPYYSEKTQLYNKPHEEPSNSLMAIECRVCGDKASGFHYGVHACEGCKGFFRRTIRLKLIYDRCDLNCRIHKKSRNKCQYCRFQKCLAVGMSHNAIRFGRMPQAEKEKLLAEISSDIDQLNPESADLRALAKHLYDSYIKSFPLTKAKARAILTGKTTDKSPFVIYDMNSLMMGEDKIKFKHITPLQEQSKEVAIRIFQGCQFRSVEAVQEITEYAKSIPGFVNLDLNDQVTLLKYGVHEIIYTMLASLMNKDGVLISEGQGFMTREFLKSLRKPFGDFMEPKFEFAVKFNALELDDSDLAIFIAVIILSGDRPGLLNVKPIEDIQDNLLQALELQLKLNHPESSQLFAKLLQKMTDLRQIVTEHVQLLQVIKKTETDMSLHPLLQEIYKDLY
Summary of the method: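 After 24 h of chemical exposure, transfected HepG2 cells carrying PPARγ-Gal4 chimera reporter constructs are lysed for RNA. Reporter transcripts are measured by RT-PCR and capillary electrophoresis with fluorescent labelling, and gain of signal is fitted versus DMSO.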

[4] = target: human RAR-related Orphan Receptor gamma (RORg), RORC (gene 6097) (UniProt P51449); experiment: ATG_RORg_TRANS: Attagene TRANS-FACTORIAL HepG2 Assay for human RAR-related Orphan Receptor gamma (RORg) (AID 2283011; active = hit-call score of the fitted dose curve at least 0.9, where 1 is the maximum)
human RAR-related Orphan Receptor gamma (RORg), RORC (gene 6097), sequence (P51449 whole entry, looked up, the tested form may be a part): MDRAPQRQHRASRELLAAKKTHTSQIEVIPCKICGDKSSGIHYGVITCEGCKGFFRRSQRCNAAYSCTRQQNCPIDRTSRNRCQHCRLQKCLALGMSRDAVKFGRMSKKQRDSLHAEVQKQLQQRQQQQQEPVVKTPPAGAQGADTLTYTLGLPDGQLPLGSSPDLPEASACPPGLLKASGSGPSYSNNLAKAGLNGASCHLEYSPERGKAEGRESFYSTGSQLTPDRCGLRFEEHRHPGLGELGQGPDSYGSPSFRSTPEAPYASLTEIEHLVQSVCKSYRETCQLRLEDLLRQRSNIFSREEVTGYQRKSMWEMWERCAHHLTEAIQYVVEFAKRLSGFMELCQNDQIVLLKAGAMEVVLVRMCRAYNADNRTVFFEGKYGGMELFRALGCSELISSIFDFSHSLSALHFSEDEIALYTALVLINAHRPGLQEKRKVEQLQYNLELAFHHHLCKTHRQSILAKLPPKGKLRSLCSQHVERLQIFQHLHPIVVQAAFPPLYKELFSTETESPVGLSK
Summary of the method: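 First, HepG2 liver cells were transfected with GAL4-UAS-driven reporter constructs and the RORg-Gal4 fusion. Next, they were treated with chemical for 24 h. Finally, reporter mRNA was quantified by RT-PCR and capillary electrophoresis, with upward activity fitted against DMSO.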

[5] = target: Retinoic acid receptor RXR-alpha (Homo sapiens) (UniProt P19793); experiment: ATG_RXRa_TRANS: Attagene TRANS-FACTORIAL HepG2 Assay for human Retinoid X Receptor alpha (RXRa) (AID 2283012; active = hit-call score of the fitted dose curve at least 0.9, where 1 is the maximum)
Retinoic acid receptor RXR-alpha (Homo sapiens), sequence (P19793 whole entry, looked up, the tested form may be a part): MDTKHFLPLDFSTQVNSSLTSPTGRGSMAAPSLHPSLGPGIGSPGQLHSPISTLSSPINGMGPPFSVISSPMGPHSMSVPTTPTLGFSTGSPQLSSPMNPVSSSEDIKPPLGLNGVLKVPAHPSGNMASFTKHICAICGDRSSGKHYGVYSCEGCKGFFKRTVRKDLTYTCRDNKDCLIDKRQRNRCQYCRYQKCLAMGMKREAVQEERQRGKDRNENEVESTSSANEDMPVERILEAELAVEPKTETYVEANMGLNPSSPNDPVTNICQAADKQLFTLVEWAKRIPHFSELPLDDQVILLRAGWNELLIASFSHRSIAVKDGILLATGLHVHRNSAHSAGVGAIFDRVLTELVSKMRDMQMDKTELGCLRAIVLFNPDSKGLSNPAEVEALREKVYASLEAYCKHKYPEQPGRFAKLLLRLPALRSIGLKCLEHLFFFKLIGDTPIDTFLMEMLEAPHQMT
Summary of the method: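 HepG2 cells transiently transfected with GAL4-UAS reporter units and chimeric RXRa-Gal4 protein, treated 24 h. Reporter mRNA measured by RT-PCR, fluorescent labelling, HpaI digestion and capillary electrophoresis. Induction fitted against DMSO.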

[6] = target: human Retinoid X Receptor beta (RXRb), RXRB (gene 6257) (UniProt P28702); experiment: ATG_RXRb_TRANS: Attagene TRANS-FACTORIAL HepG2 Assay for human Retinoid X Receptor beta (RXRb) (AID 2283013; active = hit-call score of the fitted dose curve at least 0.9, where 1 is the maximum)
human Retinoid X Receptor beta (RXRb), RXRB (gene 6257), sequence (P28702 whole entry, looked up, the tested form may be a part): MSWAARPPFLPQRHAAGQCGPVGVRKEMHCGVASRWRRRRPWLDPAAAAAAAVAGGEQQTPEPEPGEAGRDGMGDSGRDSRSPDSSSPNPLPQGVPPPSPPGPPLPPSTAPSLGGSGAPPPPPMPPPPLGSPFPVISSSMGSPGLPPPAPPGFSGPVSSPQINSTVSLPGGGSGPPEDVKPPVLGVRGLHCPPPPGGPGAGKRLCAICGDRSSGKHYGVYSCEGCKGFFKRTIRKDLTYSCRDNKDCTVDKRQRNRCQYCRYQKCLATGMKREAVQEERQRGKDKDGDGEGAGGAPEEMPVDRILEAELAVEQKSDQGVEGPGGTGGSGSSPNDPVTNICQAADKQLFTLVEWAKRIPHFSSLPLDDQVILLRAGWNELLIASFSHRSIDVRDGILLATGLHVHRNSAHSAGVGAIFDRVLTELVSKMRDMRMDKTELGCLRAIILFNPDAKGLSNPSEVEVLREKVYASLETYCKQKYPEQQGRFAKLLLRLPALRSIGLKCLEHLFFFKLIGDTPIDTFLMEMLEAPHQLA
Summary of the method: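 HepG2 cells were transiently transfected with multiplexed GAL4-UAS reporters and a chimeric RXRb-Gal4 construct, then exposed for 24 h. Reporter mRNA was quantified by RT-PCR, FAM labeling, HpaI digestion and capillary electrophoresis; gain of signal was scored against DMSO.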

[7] = read-out: E-selectin (Homo sapiens) (UniProt P16581); experiment: BSK_3C_Eselectin: BioMAP Diversity Plus: 3C Assay for Eselectin Biomarker Activity (AID 2283015); settings: primary human endothelial cells (HUVEC); actives raise or lower the signal
Summary of the method: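 ELISA read-out of E-selectin on endothelial monolayers after 24 h chemical treatment. Human umbilical vein primary cells served as the system, with DMSO defining baseline activity for bidirectional fitting.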

[8] = read-out: Interleukin-1 alpha (IL1a), IL1A (gene 3552); experiment: BSK_BE3C_IL1a: BioMAP Diversity Plus: BE3C Assay for Interleukin-1 alpha (IL1a) Biomarker Activity (AID 2283016); settings: primary human bronchial epithelial cells; actives raise or lower the signal
Summary of the method: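 Human primary bronchial epithelial cells, 24 h chemical exposure; IL-1a quantified by ELISA, fitted bidirectionally against DMSO. Cytotoxicity assessed in parallel by SRB total-protein staining at the time of measurement.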

[9] = read-out: Monocyte Chemoattractant Protein-1 (MCP1), CCL2 (gene 6347); experiment: BSK_3C_MCP1: BioMAP Diversity Plus: 3C Assay for Monocyte Chemoattractant Protein-1 (MCP1) Biomarker Activity (AID 2283017); settings: primary human endothelial cells (HUVEC); actives raise or lower the signal
Summary of the method: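 ELISA read-out of MCP-1 from human umbilical vein endothelial cell cultures harvested 24 h post-dosing. Gain or loss of signal was fitted relative to DMSO.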

[10] = read-out: Monocyte Chemoattractant Protein-1 (MCP1), CCL2 (gene 6347); experiment: BSK_4H_MCP1: BioMAP Diversity Plus: 4H Assay for Monocyte Chemoattractant Protein-1 (MCP1) Biomarker Activity (AID 2283018); settings: primary human endothelial cells (HUVEC); actives raise or lower the signal
Summary of the method: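 Human umbilical vein endothelial cells (4H system) exposed to chemicals for 24 h in 96-well format. MCP-1 measured by ELISA; bidirectional fitting against DMSO, with SRB total-protein staining in parallel cultures for cytotoxicity.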

[11] = read-out: Human Leukocyte Antigen - DR isotype (HLADR), HLA-DRA (gene 3122); experiment: BSK_3C_HLADR: BioMAP Diversity Plus: 3C Assay for Human Leukocyte Antigen - DR isotype (HLADR) Biomarker Activity (AID 2283019); settings: primary human endothelial cells (HUVEC); actives raise or lower the signal
Summary of the method: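 ELISA readout of surface HLA-DR on human umbilical vein endothelium, taken 24 h after chemical treatment. Gain- and loss-of-signal were both fitted relative to DMSO.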

[12] = read-out: Interleukin-8 (IL8), CXCL8 (gene 3576); experiment: BSK_3C_IL8: BioMAP Diversity Plus: 3C Assay for Interleukin-8 (IL8) Biomarker Activity (AID 2283020); settings: primary human endothelial cells (HUVEC); actives raise or lower the signal
Summary of the method: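 Primary human umbilical vein endothelial cells were dosed for 24 h. IL-8 was quantified by ELISA and fitted bidirectionally against DMSO. Cytotoxicity was assessed in parallel cultures by SRB staining at 560 nm.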

[13] = read-out: Monokine induced gamma interferon (MIG), CXCL9 (gene 4283); experiment: BSK_3C_MIG: BioMAP Diversity Plus: 3C Assay for Monokine induced gamma interferon (MIG) Biomarker Activity (AID 2283021); settings: primary human endothelial cells (HUVEC); actives raise or lower the signal
Summary of the method: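 HUVEC primary endothelial cultures dosed with chemical; MIG quantified by ELISA at 24 h. Data fitted bidirectionally against DMSO control, with parallel SRB total-protein staining for cytotoxicity.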

[14] = target: human Vitamin D Receptor (VDR), VDR (gene 7421) (UniProt P11473); experiment: ATG_VDR_TRANS: Attagene TRANS-FACTORIAL HepG2 Assay for human Vitamin D Receptor (VDR) (AID 2283022; active = hit-call score of the fitted dose curve at least 0.9, where 1 is the maximum)
human Vitamin D Receptor (VDR), VDR (gene 7421), sequence (P11473 whole entry, looked up, the tested form may be a part): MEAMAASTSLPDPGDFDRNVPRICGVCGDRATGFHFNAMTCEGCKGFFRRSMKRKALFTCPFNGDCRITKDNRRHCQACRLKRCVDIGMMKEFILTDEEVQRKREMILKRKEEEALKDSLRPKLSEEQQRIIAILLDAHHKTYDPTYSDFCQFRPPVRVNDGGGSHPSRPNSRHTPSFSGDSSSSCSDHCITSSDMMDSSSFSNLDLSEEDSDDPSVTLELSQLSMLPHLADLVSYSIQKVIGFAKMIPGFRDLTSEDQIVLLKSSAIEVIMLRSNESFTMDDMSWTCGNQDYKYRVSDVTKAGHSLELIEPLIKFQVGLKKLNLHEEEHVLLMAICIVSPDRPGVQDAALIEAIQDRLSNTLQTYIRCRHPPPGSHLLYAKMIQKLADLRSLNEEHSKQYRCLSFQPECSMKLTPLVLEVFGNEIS
Summary of the method: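 Steps: transfect HepG2 with GAL4-UAS-driven reporter constructs; dose compounds 24 h; isolate RNA, reverse-transcribe, PCR-amplify with 6-FAM-labelled primer extension and HpaI digestion; quantify fragments by capillary electrophoresis relative to DMSO.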

[15] = BSK_3C_SRB: Viability Assessment in the BioMAP Diversity Plus: 3C Assay (AID 2283023); settings: primary human endothelial cells (HUVEC);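 also: fitted both ways against DMSO so a hit may be signal rise or drop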
Summary of the method: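 Absorbance at 560 nm of sulforhodamine B-stained (0.1%) total protein served as a cytotoxicity readout in human umbilical vein endothelial cells, 24 h after chemical treatment. Signal was fitted bidirectionally relative to DMSO.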

[16] = target: Nuclear receptor subfamily 1 group I member 2 (Homo sapiens) (UniProt O75469); experiment: ATG_PXR_TRANS: Attagene TRANS-FACTORIAL HepG2 Assay for human Pregnane X Receptor (PXR) (AID 2283008; active = hit-call score of the fitted dose curve at least 0.9, where 1 is the maximum)
Nuclear receptor subfamily 1 group I member 2 (Homo sapiens), sequence (O75469 whole entry, looked up, the tested form may be a part): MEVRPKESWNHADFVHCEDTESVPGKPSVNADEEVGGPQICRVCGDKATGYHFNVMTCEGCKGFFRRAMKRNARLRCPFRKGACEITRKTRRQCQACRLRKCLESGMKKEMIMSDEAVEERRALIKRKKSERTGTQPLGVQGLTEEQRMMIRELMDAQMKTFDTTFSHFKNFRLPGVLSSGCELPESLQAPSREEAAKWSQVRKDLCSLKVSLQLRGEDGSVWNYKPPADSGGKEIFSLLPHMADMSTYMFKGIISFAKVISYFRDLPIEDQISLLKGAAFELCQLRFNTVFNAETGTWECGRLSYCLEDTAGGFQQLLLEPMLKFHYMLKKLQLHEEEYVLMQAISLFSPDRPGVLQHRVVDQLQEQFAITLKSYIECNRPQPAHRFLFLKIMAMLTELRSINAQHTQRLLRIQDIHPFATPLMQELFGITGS
Summary of the method: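 Measures mRNA induction of a GAL4-UAS-driven reporter in human HepG2 cells transiently expressing PXR fused to Gal4, following 24 h treatment. DMSO served as negative control and baseline.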

[17] = target: human Thyroid Receptor alpha (THRa1), THRA (gene 7067) (UniProt P10827); experiment: ATG_THRa1_TRANS: Attagene TRANS-FACTORIAL HepG2 Assay for human Thyroid Receptor alpha (THRa1) (AID 2283014; active = hit-call score of the fitted dose curve at least 0.9, where 1 is the maximum)
human Thyroid Receptor alpha (THRa1), THRA (gene 7067), sequence (P10827 whole entry, looked up, the tested form may be a part): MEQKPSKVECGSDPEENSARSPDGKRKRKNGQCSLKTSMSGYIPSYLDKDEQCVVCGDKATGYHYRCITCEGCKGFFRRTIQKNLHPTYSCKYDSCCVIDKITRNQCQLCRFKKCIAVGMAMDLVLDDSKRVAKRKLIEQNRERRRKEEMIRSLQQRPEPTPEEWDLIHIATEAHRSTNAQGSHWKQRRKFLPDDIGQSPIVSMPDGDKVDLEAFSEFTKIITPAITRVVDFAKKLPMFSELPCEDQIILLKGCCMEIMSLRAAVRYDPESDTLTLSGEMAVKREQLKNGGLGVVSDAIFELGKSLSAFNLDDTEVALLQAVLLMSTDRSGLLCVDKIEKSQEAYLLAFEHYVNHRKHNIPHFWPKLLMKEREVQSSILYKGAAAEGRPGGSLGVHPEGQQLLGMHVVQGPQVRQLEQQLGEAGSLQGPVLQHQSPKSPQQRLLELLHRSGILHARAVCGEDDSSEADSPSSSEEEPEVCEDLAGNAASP
Summary of the method: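 Reporter transcript induction, read by capillary electrophoresis of 6-FAM-labelled RT-PCR products, reflects activity of a transfected THRa1-Gal4 fusion in HepG2 liver cells. Cells were dosed for 24 h; activity was fitted in the positive direction against DMSO.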

[18] = target: human Retinoic Acid Receptor gamma (RARg), RARG (gene 5916) (UniProt P13631); experiment: ATG_RARg_TRANS: Attagene TRANS-FACTORIAL HepG2 Assay for human Retinoic Acid Receptor gamma (RARg) (AID 2283009; active = hit-call score of the fitted dose curve at least 0.9, where 1 is the maximum)
human Retinoic Acid Receptor gamma (RARg), RARG (gene 5916), sequence (P13631 whole entry, looked up, the tested form may be a part): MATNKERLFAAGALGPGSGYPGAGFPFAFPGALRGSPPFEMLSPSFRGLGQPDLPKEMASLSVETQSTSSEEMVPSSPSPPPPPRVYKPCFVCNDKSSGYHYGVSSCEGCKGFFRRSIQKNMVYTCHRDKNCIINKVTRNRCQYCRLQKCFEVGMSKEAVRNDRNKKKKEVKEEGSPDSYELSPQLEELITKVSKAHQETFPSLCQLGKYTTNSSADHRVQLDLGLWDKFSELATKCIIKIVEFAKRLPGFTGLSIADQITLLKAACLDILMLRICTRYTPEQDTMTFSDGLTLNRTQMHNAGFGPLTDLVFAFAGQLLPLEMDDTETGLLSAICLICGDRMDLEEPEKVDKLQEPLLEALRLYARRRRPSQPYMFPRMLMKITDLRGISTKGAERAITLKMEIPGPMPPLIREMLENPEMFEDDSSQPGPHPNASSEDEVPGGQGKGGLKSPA
Summary of the method: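 HepG2 transiently transfected with GAL4-UAS reporter units and chimeric NR-Gal4 constructs; 24 h compound exposure. Reporter mRNA quantified by RT-PCR, FAM labeling, HpaI digestion and capillary electrophoresis; gain-of-signal versus DMSO.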

[19] = target: human RAR-related Orphan Receptor beta (RORb), RORB (gene 6096) (UniProt Q92753); experiment: ATG_RORb_TRANS: Attagene TRANS-FACTORIAL HepG2 Assay for human RAR-related Orphan Receptor beta (RORb) (AID 2283010; active = hit-call score of the fitted dose curve at least 0.9, where 1 is the maximum)
human RAR-related Orphan Receptor beta (RORb), RORB (gene 6096), sequence (Q92753 whole entry, looked up, the tested form may be a part): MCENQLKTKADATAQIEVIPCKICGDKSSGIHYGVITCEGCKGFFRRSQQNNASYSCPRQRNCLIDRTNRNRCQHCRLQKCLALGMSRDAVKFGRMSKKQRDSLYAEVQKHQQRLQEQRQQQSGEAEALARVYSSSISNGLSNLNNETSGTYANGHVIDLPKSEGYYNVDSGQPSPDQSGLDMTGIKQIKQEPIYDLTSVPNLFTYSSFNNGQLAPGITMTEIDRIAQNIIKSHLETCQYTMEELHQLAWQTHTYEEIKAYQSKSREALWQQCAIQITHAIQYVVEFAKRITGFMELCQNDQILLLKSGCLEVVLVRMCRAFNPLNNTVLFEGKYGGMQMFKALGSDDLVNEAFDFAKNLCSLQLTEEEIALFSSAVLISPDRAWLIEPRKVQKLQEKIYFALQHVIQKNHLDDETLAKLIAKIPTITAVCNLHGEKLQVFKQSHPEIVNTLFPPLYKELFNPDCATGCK
Summary of the method: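 HepG2 cells transiently transfected with GAL4-UAS reporter units expressing chimeric NR-Gal4 protein; reporter mRNA measured 24 h after dosing by RT-PCR, 6-FAM labelling and capillary electrophoresis. Gain-of-signal fitted relative to DMSO baseline.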

Measured: AC50

E-selectin (Homo sapiens), sequence (P16581 whole entry, looked up): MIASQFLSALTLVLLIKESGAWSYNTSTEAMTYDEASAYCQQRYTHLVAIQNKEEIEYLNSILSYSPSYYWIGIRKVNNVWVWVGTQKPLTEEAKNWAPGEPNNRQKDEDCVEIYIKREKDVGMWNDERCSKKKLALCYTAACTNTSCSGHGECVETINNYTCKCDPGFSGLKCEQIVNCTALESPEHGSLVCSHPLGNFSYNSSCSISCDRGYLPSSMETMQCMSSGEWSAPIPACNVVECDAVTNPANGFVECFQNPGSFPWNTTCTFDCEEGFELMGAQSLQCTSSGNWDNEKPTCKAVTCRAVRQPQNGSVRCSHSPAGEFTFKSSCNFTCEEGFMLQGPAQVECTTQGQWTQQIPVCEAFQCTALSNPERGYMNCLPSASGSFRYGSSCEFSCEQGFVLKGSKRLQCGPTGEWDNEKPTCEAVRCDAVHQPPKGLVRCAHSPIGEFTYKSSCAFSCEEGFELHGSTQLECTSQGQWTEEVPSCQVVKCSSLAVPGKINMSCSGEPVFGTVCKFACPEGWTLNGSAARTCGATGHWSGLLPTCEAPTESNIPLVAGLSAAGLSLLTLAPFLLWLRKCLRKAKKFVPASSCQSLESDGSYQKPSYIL

N#Cc1cc([N+](=O)[O-])ccc1N
inactive: [1] | [2] | [3] | [4] | [5] | [6] | [7] | [8] | [9] | [10] | [11] | [12] | [13] | [14] | [15]

CCCCC(CC)COP(=O)(Oc1ccccc1)Oc1ccccc1 (stereo unspecified)
inactive: [1] | [5] | [6] | [13] | [14]
active: [2] 7.38 µM | [3] 5.22 µM | [16] 0.296 µM | [7] 6.53 µM | [8] 8.12 µM | [9] 10.6 µM | [10] 7.85 µM | [11] 9.37 µM | [12] 6.65 µM | [15] 9.7 µM

Cc1ccc([N+](=O)[O-])cc1C
inactive: [1] | [2] | [5] | [6] | [7] | [8] | [9] | [10] | [11] | [12] | [13] | [14] | [15]

CC(Cl)(Cl)C(=O)O
inactive: [1] | [2] | [3] | [16] | [4] | [5] | [17] | [7] | [8] | [9] | [10] | [11] | [12] | [13] | [15]

CC(C)(C)N(NC(=O)c1ccc(Cl)cc1)C(=O)c1ccccc1
inactive: [3] | [18] | [6] | [14]

Cc1cc(C)c(C(=O)P(=O)(c2ccccc2)c2ccccc2)c(C)c1
active: [16] 0.0576 µM

C/C(=N\NC(=O)Nc1cc(F)cc(F)c1)c1ncccc1C(=O)O
inactive: [3] | [16] | [19] | [5] | [6] | [17] | [14]

C=C(C)C(=O)OCC1CO1 (stereo unspecified)
inactive: [3] | [19]

CN(C)C(=O)Cl
inactive: [1] | [2] | [16] | [18] | [19] | [6] | [17] | [7] | [8] | [9] | [10] | [11] | [12] | [13] | [14] | [15]

Nc1ccc2ccccc2c1
inactive: [1] | [2] | [3] | [18] | [19] | [4] | [5] | [17] | [7] | [8] | [9] | [10] | [11] | [12] | [13] | [15]

FC(F)(F)C(F)(C(F)(F)F)C(F)(F)C(F)(F)CC1CO1 (stereo unspecified)
inactive: [1] | [2] | [3] | [18] | [5] | [17] | [7] | [8] | [9] | [10] | [11] | [12] | [13] | [14] | [15]

CCC(C)(C)c1ccc(O)cc1
active: [16] 7.92 µM | [6] 9.83 µM
inactive: [1] | [2] | [3] | [19] | [5] | [7] | [8] | [9] | [10] | [11] | [12] | [13] | [15]

O=[N+]([O-])c1ccccc1
active: [6] 10.7 µM
inactive: [1] | [2] | [16] | [7] | [8] | [9] | [10] | [11] | [12] | [13] | [15]
